Laboratory results taken from PubChem BioAssay (NCATS).
Records with an inconclusive call do not appear. The list shows a part of the results. Calls of active or inactive are those of the source. Unless noted, calls follow the shape of the dose curve; as a rule, active = well fitted curve in the direction sought with a large enough effect; inconclusive = small, poorly fitted or top-dose-only effect, or another doubt; inactive = no such curve, though single readings can be large; an effect the other way counts as inactive or inconclusive.

Legend:
[1] = target: Rap guanine nucleotide exchange factor 3 (Homo sapiens) (UniProt O95398); test: Confirmatory qHTS for antagonist of cAMP-regulated guanine nucleotide exchange factor 3 (EPAC1) (AID 1645880); also: nearly all actives have a fitted effect of over 55% in size; also: potency is read from the fitted curve at half-maximal effect
How it was run: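 Released BODIPY-GDP fluoresces less than Rap1-bound BODIPY-GDP; the signal is followed at 480/540 nm at 5-min intervals over 30 min, after 5 min at room temperature. Reactions contain 100 nM EPAC1, 250 nM RAP1B-BODIPY-GDP and 50 uM GDP; results are normalized to ATA and DMSO.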

[2] = target: Rap guanine nucleotide exchange factor 3 (Homo sapiens) (UniProt O95398); test: Confirmatory qHTS for agonist of cAMP-regulated guanine nucleotide exchange factor 3 (EPAC1) (AID 1645881);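 also: EPAC1 catalysed release of BODIPY-GDP from Rap1B seen as fluorescence loss; 100% = effect of cAMP agonist control; nearly all actives have a fitted effect of over 75% in size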
[3] = target: Rap guanine nucleotide exchange factor 4 (Homo sapiens) (UniProt Q8WZA2); test: Confirmatory qHTS for agonist of cAMP-regulated guanine nucleotide exchange factor 4 (EPAC2) (AID 1645884);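 also: nucleotide exchange releases bodipy-GDP from Rap1 and this lowers its fluorescence; % is scaled to controls: 0 for no effect and ±100 for the full control effect; nearly all actives have a fitted effect of over 65% in size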
[4] = target: Rap guanine nucleotide exchange factor 4 (Homo sapiens) (UniProt Q8WZA2); test: Confirmatory qHTS for antagonist of cAMP-regulated guanine nucleotide exchange factor 4 (EPAC2) (AID 1645885); also: nearly all actives have a fitted effect of over 25% in size; also: potency is read from the fitted curve at half-maximal effect; as to activity change, negative = inhibition: % is scaled to controls: 0 for no effect and ±100 for the full control effect
[5] = target: Rap guanine nucleotide exchange factor 3 (Homo sapiens) (UniProt O95398); test: Counterscreen qHTS for antagonist of cAMP-regulated guanine nucleotide exchange factor 3 (EPAC1) (AID 1645888); also: % of control where 0% means no effect
How it was run: (§1)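 Measured: fluorescence of BODIPY-GDP bound to Rap1B, which falls as exchange proceeds. Conditions include 50 uM competing GDP, 5 and 30 min reads, and a later cAMP challenge for antagonist detection.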

[6] = target: Rap guanine nucleotide exchange factor 3 (Homo sapiens) (UniProt O95398); test: Counterscreen qHTS for agonist of cAMP-regulated guanine nucleotide exchange factor 3 (EPAC1) (AID 1645889); also: % of control where 0% means no effect; nearly all actives have a fitted effect of over 40% in size
How it was run: as §1

[7] = AP1 Signaling Pathway (AID 357; active = well fitted curve in either direction with a large enough effect, not every such curve was filed as active; also: % is scaled to controls: 0 for no effect and ±100 for the full control effect)
How it was run: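 Modulation of EGF-driven AP-1 transcription was assessed with a beta-lactamase reporter in ME-180 cells. Compound and EC50 EGF were co-incubated 5 hours at 37 °C before 2.5-hour CCF4 loading at room temperature and dual-emission reading.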

[8] = NFAT Signaling Pathway (AID 444; active = well fitted curve in either direction with a large enough effect, not every such curve was filed as active;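 also: carbachol stimulus at about its EC50 of 1 µM final; % is scaled to controls: 0 for no effect and ±100 for the full control effect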); conditions: Jurkat NFAT-bla M1, carbachol, beta-lactamase ratio, 5 h; at 17.2 µM (top of the series)
How it was run: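 Jurkat cells carrying an NFAT-driven β-lactamase reporter and co-transfected muscarinic M1 receptor were treated with compound plus carbachol (1 uM final, an EC50 level) for 5 h at 37 °C. CCF4 loading followed for 1 h at RT; 460/530 nm ratio gave %activity.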

[9] = target: Glucocorticoid receptor (Homo sapiens) (UniProt P04150); test: GR-GFP Redistribution (AID 450;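 active = compounds whose dose series gives a full or clear partial fitted curve of increased nuclear translocation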; also: potency is read from the fitted curve at half-maximal effect); conditions: U2OS GR-GFP nuclear translocation, laser cytometry, 2 h
[10] = target: Lysosomal acid glucosylceramidase (Homo sapiens) (UniProt P04062); test: Glucocerebrosidase-p2 (AID 348; in the data active = potency below about 10 µM; also: potency is read from the fitted curve at half-maximal effect); conditions: purified GBA, blue fluorogenic substrate, 40 min
How it was run: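 Normal human glucocerebrosidase (0.2 nM) with blue fluorogenic substrate (80 uM final) in citrate/phosphate pH 5.9 with 10mM sodium taurocholate, 0.01% tween-20; 40 min RT, NaOH/glycine stop; fluorescence Ex 365/Em 440; AC50 from a titration from 0.6 nM upwards.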

[11] = target: Cytochrome P450 1A2 (Homo sapiens) (UniProt P05177); test: p450-cyp1a2 (AID 410; calls by dose curve;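 also: -100% = full effect of reference inhibitor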)
How it was run: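 20nM CYP1A2, 100uM Luciferin-ME (=Km), 100mM KPO4; cpd 10 min RT; +NADPH regen, 60 min RT; stop/detect 20 min; luminescence. Normalized to furafylline 57 uM = full inhibition.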

[12] = target: Glucocorticoid receptor (Homo sapiens) (UniProt P04150); test: GR-EFC Redistribution (AID 451; calls by dose curve; also: potency is read from the fitted curve at half-maximal effect); conditions: CHO-K1 GR-EFC translocation, beta-gal luminescence, 2 h
How it was run: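 CHO-K1 cells stably expressing nuclear-localized β-gal enzyme acceptor and GR fused C-terminally to the enzyme donor fragment; ligand-driven nuclear translocation restores β-gal by complementation. Compounds titrated up to 46 uM final, 2 h at 37 °C; luminescence read.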

[13] = target: Mitogen-activated protein kinase 10 (Mus musculus) (UniProt Q61831); test: JNK3 AlphaScreen Assay (AID 530; active = well fitted curve in either direction with a large enough effect, not every such curve was filed as active;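 also: kinase came from lysate of stimulated human HepG2 cells; signal reports phosphorylation of biotinylated GST-cJun 1-79 at Ser73 with 10 µM ATP; % is scaled to controls: 0 for no effect and ±100 for the full control effect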)
How it was run: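 Biotinylated GST-cJun(1-79) served as substrate for JNK3 in HepG2 lysates stimulated with IL-1beta and TNF-alpha. ATP was 10 uM final, pH 7.6. Ser73 phosphorylation was quantified by AlphaScreen (680 nm excitation).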

[14] = target: 3',5'-cyclic-AMP phosphodiesterase 4B (Homo sapiens) (UniProt Q07343); test: qHTS Assay for Inhibitors of PDE-IV (AID 607; active = well fitted activation curve with a large enough effect in the main read-out, with a control signal flat, not every such curve was filed as active; also: % of control where 0% means no effect)
How it was run: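 ACTOne HEK293 cells carry a modified cAMP-gated CNG channel and express endogenous PDE4; plated 1000 cells/well, compounds up to 22.9 uM final. Membrane-potential dye fluorescence (ex 535/em 590) was read; parental cells received 10 uM forskolin + 100 uM RO 20-1724.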

[15] = target: Cytochrome P450 2C9 (Homo sapiens) (UniProt P11712); test: qHTS Assay for Inhibitors and Substrates of Cytochrome P450 2C9 (AID 883); also: potency is read from the fitted curve at half-maximal effect; nearly all actives have a fitted effect of over 60% in size
How it was run: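 CYP2C9 deoxyluciferin hydroxylation, 37C, 60 min with NADPH regeneration; 10nM enzyme, 100uM Luciferin-H (KM). Glo detection reagent stopped reaction; luminescence normalized to sulphaphenazole (57uM) full inhibition.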

[16] = target: DNA polymerase kappa (Homo sapiens) (UniProt Q9UBT6); test: qHTS for Inhibitors of Polymerase Kappa: Confirmatory Assay for Cherry-picked Compounds (AID 720501); conditions: purified Pol-kappa, fluorescent strand-displacement substrate; also: potency is read from the fitted curve at half-maximal effect
How it was run: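 Human Pol-kappa, dispensed at 10 nM, was preincubated with compounds for 15 min at room temperature. Reactions were started with primer/template substrate (50 nM final) carrying a TAMRA reporter strand and BHQ-2-quenched template, and fluorescence (ex 525/em 598 nm) was read at 0 and 10 min.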

[17] = target: DNA polymerase eta (Homo sapiens) (UniProt Q9Y253); test: qHTS for Inhibitors of Polymerase Eta: Confirmatory Assay for Cherry-picked Compounds (AID 720502); conditions: Pol eta primer extension, TAMRA/BHQ fluorescence, 10 min; also: potency is read from the fitted curve at half-maximal effect
How it was run: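 The reaction starts with 50 nM final labeled DNA substrate added to Pol eta (10 nM) that had sat with compound for 15 min. TAMRA emission at 598 nm is read at 0 and 10 min.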

Chain of Rap guanine nucleotide exchange factor 4 (Homo sapiens) (Q8WZA2 whole entry, looked up): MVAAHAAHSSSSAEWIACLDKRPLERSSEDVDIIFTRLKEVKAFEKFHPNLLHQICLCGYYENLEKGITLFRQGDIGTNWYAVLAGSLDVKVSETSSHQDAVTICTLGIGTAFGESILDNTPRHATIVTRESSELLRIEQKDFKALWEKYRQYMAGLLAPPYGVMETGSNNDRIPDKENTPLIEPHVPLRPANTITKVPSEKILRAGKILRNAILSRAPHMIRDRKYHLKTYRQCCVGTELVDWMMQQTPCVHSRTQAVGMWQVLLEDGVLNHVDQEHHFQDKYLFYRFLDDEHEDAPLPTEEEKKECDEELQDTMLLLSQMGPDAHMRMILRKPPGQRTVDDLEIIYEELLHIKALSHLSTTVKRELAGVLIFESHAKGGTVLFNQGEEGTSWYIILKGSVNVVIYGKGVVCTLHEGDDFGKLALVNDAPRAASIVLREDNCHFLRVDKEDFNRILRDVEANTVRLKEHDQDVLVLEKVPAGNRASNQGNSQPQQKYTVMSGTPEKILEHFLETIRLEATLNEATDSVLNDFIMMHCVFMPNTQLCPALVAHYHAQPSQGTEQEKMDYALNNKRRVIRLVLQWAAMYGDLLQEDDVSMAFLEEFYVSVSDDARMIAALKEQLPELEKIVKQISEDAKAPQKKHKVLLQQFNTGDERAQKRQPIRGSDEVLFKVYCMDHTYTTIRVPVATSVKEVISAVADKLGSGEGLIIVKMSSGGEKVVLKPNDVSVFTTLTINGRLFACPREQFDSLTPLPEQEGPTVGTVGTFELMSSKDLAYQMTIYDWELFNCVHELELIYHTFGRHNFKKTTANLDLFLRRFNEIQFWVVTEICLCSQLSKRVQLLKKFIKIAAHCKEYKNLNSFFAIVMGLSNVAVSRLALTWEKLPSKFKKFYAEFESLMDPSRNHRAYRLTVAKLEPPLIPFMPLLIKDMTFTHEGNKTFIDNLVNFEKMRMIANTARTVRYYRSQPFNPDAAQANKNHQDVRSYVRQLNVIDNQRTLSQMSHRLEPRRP
Chain of Glucocorticoid receptor (Homo sapiens) (P04150 whole entry, looked up, the tested form may be a part): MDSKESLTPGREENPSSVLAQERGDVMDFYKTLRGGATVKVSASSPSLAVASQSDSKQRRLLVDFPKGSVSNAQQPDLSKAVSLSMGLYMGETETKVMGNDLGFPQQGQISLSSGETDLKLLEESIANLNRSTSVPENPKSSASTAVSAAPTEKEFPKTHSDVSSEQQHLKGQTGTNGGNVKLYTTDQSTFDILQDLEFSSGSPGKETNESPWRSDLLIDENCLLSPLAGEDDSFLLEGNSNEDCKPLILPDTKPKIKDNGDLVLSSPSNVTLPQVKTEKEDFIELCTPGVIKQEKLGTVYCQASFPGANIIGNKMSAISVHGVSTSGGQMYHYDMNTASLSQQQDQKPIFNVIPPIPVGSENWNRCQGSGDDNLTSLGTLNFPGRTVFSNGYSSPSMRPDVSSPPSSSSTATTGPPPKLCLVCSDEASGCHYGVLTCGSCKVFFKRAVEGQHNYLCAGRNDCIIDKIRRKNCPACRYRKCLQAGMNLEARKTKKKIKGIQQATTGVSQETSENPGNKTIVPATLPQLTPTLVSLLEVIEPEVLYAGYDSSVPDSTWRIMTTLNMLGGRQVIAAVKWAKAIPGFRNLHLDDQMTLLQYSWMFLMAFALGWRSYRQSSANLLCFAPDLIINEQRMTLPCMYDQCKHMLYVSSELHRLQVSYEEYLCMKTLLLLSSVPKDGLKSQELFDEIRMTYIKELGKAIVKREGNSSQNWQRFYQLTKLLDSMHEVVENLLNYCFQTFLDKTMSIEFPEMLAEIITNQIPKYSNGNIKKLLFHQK
Chain of Rap guanine nucleotide exchange factor 3 (Homo sapiens) (O95398 whole entry, looked up): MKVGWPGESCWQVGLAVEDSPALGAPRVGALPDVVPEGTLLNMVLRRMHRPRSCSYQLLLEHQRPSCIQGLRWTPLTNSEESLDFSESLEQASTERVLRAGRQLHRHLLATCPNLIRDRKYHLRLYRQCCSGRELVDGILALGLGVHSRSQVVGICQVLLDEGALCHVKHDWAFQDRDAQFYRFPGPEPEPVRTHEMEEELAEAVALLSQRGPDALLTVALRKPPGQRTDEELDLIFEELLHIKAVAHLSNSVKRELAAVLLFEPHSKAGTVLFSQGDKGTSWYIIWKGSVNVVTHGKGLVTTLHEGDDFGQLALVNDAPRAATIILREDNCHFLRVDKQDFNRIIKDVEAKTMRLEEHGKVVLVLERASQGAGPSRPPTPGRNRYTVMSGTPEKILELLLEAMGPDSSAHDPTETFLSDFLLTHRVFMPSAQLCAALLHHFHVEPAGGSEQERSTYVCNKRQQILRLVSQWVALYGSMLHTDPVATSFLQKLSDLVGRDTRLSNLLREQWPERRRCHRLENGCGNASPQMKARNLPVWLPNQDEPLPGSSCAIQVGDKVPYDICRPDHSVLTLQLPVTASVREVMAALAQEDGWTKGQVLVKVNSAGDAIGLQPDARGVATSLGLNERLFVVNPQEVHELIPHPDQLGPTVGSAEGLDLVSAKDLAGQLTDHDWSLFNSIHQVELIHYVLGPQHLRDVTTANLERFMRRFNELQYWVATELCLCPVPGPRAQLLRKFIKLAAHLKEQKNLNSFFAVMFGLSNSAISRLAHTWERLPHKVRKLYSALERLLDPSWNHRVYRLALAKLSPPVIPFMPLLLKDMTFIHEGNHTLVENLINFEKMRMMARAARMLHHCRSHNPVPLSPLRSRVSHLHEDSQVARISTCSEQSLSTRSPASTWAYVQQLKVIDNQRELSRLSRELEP
Chain of Lysosomal acid glucosylceramidase (Homo sapiens) (P04062 whole entry, looked up): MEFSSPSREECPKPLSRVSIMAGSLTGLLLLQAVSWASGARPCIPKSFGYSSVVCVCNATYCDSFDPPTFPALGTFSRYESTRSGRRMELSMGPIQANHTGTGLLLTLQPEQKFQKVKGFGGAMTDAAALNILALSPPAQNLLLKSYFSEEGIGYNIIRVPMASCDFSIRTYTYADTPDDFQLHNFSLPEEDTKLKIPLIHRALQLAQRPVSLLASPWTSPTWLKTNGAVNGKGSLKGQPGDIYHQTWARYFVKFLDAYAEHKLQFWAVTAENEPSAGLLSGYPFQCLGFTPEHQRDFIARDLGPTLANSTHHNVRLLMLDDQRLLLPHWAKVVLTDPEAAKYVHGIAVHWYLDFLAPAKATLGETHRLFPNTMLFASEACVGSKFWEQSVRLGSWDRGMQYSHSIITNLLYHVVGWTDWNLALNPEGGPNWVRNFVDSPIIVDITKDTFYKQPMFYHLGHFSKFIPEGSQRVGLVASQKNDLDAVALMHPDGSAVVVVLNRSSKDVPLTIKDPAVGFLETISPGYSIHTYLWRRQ
Chain of 3',5'-cyclic-AMP phosphodiesterase 4B (Homo sapiens) (Q07343 whole entry, looked up): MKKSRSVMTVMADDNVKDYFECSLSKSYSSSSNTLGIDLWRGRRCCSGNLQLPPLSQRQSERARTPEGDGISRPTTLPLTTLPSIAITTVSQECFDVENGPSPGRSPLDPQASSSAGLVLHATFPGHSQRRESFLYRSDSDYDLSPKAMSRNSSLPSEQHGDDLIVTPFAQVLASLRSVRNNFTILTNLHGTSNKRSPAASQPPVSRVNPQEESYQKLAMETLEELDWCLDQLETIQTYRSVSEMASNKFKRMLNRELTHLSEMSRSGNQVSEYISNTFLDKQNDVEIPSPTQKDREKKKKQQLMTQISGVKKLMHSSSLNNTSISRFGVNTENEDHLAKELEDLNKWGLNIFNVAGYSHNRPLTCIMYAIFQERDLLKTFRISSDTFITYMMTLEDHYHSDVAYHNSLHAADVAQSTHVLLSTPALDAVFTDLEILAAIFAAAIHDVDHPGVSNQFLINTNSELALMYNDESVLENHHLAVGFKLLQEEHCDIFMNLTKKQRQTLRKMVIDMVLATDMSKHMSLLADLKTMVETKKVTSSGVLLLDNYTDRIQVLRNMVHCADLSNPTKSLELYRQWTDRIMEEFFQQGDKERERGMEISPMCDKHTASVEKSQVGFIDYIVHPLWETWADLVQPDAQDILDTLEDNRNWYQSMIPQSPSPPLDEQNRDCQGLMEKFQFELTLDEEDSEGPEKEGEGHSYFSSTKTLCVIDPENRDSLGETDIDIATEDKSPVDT
Chain of Cytochrome P450 1A2 (Homo sapiens) (P05177 whole entry, looked up): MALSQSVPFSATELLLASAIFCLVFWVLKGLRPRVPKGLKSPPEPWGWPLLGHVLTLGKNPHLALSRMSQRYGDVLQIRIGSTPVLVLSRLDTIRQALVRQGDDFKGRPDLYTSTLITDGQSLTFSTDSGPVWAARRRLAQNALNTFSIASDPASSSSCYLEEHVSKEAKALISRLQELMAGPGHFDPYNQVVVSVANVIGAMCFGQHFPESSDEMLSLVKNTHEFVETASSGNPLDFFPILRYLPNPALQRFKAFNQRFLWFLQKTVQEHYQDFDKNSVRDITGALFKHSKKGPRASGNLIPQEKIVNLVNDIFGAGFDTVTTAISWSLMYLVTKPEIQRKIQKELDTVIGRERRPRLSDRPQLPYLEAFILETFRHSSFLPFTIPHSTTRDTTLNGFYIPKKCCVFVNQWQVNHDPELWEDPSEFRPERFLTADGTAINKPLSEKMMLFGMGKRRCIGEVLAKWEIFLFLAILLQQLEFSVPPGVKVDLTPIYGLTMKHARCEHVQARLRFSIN
Chain of Cytochrome P450 2C9 (Homo sapiens) (P11712 whole entry, looked up): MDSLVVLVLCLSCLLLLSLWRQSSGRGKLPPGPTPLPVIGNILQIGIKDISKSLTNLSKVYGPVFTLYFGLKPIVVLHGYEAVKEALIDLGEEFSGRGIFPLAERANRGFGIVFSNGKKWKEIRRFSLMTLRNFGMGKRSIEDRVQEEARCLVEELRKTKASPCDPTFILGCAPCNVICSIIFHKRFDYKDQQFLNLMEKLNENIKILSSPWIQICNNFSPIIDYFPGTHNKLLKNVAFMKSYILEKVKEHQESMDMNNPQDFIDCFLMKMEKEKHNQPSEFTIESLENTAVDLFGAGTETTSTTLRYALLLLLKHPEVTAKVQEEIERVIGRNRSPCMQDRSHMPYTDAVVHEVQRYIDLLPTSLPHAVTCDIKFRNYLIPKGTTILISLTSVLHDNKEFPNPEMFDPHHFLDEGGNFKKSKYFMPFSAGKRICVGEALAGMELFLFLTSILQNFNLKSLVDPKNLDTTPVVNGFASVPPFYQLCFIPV

COc1ccc(C(=O)C2CN(C)CC2c2ccc(Cl)cc2)cc1 (stereo not drawn)
inactive: Potency [1] | Potency [2] | activation [3] 2.15% [at 17.1 µM, percent relative to cAMP agonist control] | activity change, negative = inhibition [4] -16.3% [at 12.7 µM] | activity change, negative = inhibition [5] 7.3% [at 30.8 µM] | activation [6] 27.2% [at 30.8 µM]

Cc1ccc(N2C(=O)NC(=O)/C(=C\C=C\c3ccco3)C2=O)cc1C
inactive: Potency [2] | Potency [3] | Potency [4] | outcome [5] | Potency [6]
active: Potency [1] 33.8 µM

CCCCn1c(O)c(C=NCCN2CCCCC2)c(=O)[nH]c1=O
inactive: outcome [7] | activity change, negative = inhibition [8] -9.1% | Potency [9] > 20.6 µM | Potency [1] | Potency [2] | Potency [3] | outcome [5] | Potency [6]
active: Potency [4] 75.7 µM

CC1=C(O)C(=O)C=C2C1=CC=C1C2(C)CCC2(C)C3CC(C)(C(=O)O)CCC3(C)CCC12C (stereo not drawn)
active: Potency [1] 33.8 µM | Potency [4] 0.953 µM
inactive: Potency [2] | Potency [3] | outcome [5] | Potency [6]

CC[C@@H]1c2ccccc2[C@@H]2CC[C@H]1N2c1ccccc1
inactive: Potency [1] | Potency [2] | activation [3] 4.18% [at 17.1 µM, percent relative to cAMP agonist control] | activity change, negative = inhibition [4] -6.37% [at 12.7 µM] | activity change, negative = inhibition [5] -4.57% [at 30.8 µM] | activation [6] -4.47% [at 30.8 µM]

Cc1cccc(N2C(=O)NC(=O)/C(=C\c3cccn3-c3ccc(Cl)cc3)C2=O)c1
inactive: Potency [2] | Potency [3] | Potency [4] | outcome [5] | Potency [6]
active: Potency [1] 47.8 µM

O=C1NC(=O)N(Cc2ccco2)C(=O)/C1=C/C=C/c1ccco1
inactive: Potency [1] | Potency [2] | activation [3] 0.0468% [at 17.1 µM, percent relative to cAMP agonist control] | activity change, negative = inhibition [4] 0.223% [at 12.7 µM] | activity change, negative = inhibition [5] -7.48% [at 30.8 µM] | activation [6] -8.64% [at 30.8 µM]

CC(C)c1ccc(C(c2c(O)c3ccccc3oc2=O)c2c(O)c3ccccc3oc2=O)cc1
active: Potency [15] 3.16 µM | Potency [1] 15.1 µM
inactive: Potency [10] > 11.4 µM | outcome [7] | activity change, negative = inhibition [11] -18.8% [at 2.29 µM] | Potency [9] > 46 µM | Potency [12] > 9.22 µM | activity change, negative = inhibition [13] -6.98% [at 11.4 µM] | Potency [14] | Potency [2] | Potency [3] | Potency [4] | outcome [5] | Potency [6]

O=C1NC(=O)N(Cc2ccco2)C(=O)/C1=C\c1ccc(-c2ccc(F)cc2)o1
active: Potency [16] 42.3 µM | Potency [17] 47.8 µM | Potency [1] 22.4 µM
inactive: Potency [2] | activation [3] -0.903% [at 17.1 µM, percent relative to cAMP agonist control] | activity change, negative = inhibition [4] -6.14% [at 12.7 µM] | activity change, negative = inhibition [5] -21.9% [at 30.8 µM] | activation [6] 11.1% [at 30.8 µM]

CCN(CC)c1ccc(N=Cc2c(O)n(CCC3=CCCCC3)c(=O)[nH]c2=O)cc1
active: Potency [1] 75.7 µM
inactive: Potency [2] | Potency [3] | Potency [4] | outcome [5] | Potency [6]
